Measured values reported in the supplement of paper PMC10849652.
The full data set covers some 7,900 targets. This sample favours those with a hit. About 0.6% of all pairs of compound and target were hits. A number with no mark means an inactive call.

What was measured:
Assay in all cases: log2 fold change, soluble protein after heating vs DMSO (PISA); higher = thermal stabilisation; K562 cells, 10 uM, 30 min; active = over 0.2 and 3.5 SD of the protein, either way, in both replicates (recomputed)
erlotinib = compound: C#Cc1cccc(Nc2ncnc3cc(OCCOC)c(OCCOC)cc23)c1 [erlotinib]
Outline: (§1)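 K562 cells at 2×10^6 cells/mL were treated for 30 min with 10 μM compound, and aliquots were heated for 3 min over 48°C-58°C before pooling. Extraction used PBS with 0.5% NP-40 at 4°C, and soluble protein was the supernatant after 21,000xg for 90 min, measured by TMTpro 16plex LC-MS/MS with channel sums equalised. Thermal stability values, relative to control samples and from duplicates, are log2 fold changes.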

[1] = compound: C/C(=N\NC(=O)C1=CC(=CC=C1)S(=O)(=O)N2CCOCC2)/C3=C(C=CC(=C3)Cl)O
Outline: as §1

[2] = compound: C1=CC(=C(C=C1Cl)C2=NC3=NC=CN=C3C(=N2)NC4=CC=NC=C4)F
Outline: as §1

[3] = compound: C1=CC(=CC=C1C2=NC3=C(N2)C=C(C=C3)C(=O)N)OC4=CC=C(C=C4)Cl
Outline: as §1

[4] = compound: C1=CC2=C(C=CC(=C2)/C=C\3/C(=O)NC(=NCC4=CC=CS4)S3)N=C1
Outline: as §1

[5] = compound: C1=CC2=NC=CN=C2C=C1/C=C/3\C(=O)NC(=O)S3
Outline: as §1

[6] = compound: C1=CC=C(C=C1)C2=NC(=C(N2)C3=CC=NC=C3)C4=CC(=C(C=C4)Cl)O
Outline: as §1

[7] = compound: C1=CC=C2C(=C1)C3=NNC4=CC=CC(=C43)C2=O
Outline: as §1

[8] = compound: C1CCN(C1)C(=O)NC2=CC=CC(=C2)NC3=NC=C(C(=N3)NCCC4=CN=CN4)Br
Outline: as §1

[9] = compound: C1CN(CCC1(CC2=CC=C(C=C2)Cl)N)C3=NC=NC4=C3C=CN4
Outline: as §1

IRAK-1-4 Inhibitor I = compound: C1COCCN1CCN2C3=CC=CC=C3N=C2NC(=O)C4=CC(=CC=C4)[N+](=O)[O-] [IRAK-1-4 Inhibitor I]
Outline: as §1

ibrutinib = compound: C=CC(=O)N1CCC[C@@H](n2nc(-c3ccc(Oc4ccccc4)cc3)c3c(N)ncnc32)C1 [ibrutinib]
Outline: as §1

[10] = compound: CC(=O)c1cnc2ccc(-c3cc(Cl)c(O)c(Cl)c3)nc2c1N[C@H]1CC[C@H](CN(C)C)CC1
Outline: as §1

ralimetinib = compound: CC(C)(C)Cn1c(N)nc2ccc(-c3[nH]c(C(C)(C)C)nc3-c3ccc(F)cc3)nc21 [ralimetinib]
Outline: as §1

[11] = compound: CC(C)(O)CC(=O)NCCn1ccc2ncnc(Nc3ccc(Oc4cccc(C(F)(F)F)c4)c(Cl)c3)c21
Outline: as §1

[12] = compound: CC(C)C1=C2N=C(C=C(N2N=C1)NCC3=CC=CC=C3)NCCCCCCN
Outline: as §1

[13] = compound: CC(C)C[C@@H](C=O)NC(=O)[C@H](CC(C)C)NC(=O)[C@H](CC(C)C)NC(=O)OCc1ccccc1
Outline: as §1

pinometostat = compound: CC(C)N(C[C@H]1O[C@@H](n2cnc3c(N)ncnc32)[C@H](O)[C@@H]1O)[C@H]1C[C@@H](CCc2nc3cc(C(C)(C)C)ccc3[nH]2)C1 [pinometostat]
Outline: as §1

[14] = compound: CC1=C(C(CC(=O)N1)C2=CC=C(C=C2)C(F)(F)F)C(=O)NC3=C(C=C4C(=C3)C=NN4)F
Outline: as §1

[15] = compound: CC1=C(C2=C(C=C1)C(=O)C3=CC=CC=C3N2CCCN)C
Outline: as §1

Chain of UniProt P13498 (P13498 whole entry, looked up): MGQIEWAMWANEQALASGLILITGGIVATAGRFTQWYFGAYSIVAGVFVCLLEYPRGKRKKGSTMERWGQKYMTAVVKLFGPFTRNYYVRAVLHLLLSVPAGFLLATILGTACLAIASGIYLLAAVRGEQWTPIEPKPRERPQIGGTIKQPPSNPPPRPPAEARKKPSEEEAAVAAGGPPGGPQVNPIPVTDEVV
Chain of UniProt Q96CS3 (Q96CS3 whole entry, looked up): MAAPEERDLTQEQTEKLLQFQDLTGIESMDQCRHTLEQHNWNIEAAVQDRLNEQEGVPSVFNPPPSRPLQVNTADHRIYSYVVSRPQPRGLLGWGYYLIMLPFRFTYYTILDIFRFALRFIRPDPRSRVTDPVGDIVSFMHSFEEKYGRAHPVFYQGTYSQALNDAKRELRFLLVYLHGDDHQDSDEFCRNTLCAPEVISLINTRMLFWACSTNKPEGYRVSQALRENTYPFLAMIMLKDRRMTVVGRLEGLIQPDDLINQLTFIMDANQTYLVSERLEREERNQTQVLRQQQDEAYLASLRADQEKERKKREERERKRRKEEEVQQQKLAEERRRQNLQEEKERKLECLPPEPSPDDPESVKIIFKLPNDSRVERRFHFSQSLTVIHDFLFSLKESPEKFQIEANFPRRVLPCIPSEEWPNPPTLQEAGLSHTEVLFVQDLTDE
Chain of UniProt Q04637 (Q04637 whole entry, looked up): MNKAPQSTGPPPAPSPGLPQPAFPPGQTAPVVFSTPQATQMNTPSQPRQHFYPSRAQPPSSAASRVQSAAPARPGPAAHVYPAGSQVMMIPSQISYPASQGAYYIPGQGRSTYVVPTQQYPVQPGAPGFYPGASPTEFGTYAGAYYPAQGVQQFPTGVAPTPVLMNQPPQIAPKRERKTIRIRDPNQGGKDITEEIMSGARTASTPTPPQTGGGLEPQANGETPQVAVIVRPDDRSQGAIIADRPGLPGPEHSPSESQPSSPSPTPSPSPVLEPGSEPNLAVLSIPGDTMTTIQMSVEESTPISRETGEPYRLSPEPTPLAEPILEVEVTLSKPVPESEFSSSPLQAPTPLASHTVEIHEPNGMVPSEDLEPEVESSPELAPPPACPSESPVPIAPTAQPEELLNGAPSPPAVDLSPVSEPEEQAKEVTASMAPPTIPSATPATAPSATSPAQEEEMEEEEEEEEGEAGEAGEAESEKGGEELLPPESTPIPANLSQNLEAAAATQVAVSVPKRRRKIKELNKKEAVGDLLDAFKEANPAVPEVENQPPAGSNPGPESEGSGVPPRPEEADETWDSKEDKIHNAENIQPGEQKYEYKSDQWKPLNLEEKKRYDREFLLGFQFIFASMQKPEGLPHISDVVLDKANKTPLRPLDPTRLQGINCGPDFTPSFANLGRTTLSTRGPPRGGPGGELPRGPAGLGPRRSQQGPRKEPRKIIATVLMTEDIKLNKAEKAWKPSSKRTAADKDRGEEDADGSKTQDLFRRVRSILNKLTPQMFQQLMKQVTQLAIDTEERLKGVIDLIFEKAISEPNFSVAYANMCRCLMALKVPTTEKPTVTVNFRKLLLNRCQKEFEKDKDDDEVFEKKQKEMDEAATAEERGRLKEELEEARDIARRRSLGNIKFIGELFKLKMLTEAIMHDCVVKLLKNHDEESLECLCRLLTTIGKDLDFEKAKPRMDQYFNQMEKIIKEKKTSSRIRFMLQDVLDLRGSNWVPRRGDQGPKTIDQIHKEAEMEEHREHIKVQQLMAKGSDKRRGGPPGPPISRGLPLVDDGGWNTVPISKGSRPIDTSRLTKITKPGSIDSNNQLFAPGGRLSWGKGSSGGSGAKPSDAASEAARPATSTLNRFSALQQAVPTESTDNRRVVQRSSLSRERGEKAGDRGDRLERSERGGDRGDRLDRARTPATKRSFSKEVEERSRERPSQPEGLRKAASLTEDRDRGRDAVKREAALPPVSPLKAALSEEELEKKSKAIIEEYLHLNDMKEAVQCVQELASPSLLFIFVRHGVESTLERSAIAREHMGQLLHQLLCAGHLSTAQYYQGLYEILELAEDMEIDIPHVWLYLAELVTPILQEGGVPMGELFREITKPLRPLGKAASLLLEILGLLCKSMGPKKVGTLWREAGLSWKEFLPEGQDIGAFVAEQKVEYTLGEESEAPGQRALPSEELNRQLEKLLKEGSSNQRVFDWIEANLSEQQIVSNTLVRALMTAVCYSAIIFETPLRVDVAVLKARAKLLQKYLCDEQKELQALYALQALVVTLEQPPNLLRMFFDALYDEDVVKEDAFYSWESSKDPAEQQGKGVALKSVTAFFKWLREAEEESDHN
Chain of UniProt Q9NV06 (Q9NV06 whole entry, looked up): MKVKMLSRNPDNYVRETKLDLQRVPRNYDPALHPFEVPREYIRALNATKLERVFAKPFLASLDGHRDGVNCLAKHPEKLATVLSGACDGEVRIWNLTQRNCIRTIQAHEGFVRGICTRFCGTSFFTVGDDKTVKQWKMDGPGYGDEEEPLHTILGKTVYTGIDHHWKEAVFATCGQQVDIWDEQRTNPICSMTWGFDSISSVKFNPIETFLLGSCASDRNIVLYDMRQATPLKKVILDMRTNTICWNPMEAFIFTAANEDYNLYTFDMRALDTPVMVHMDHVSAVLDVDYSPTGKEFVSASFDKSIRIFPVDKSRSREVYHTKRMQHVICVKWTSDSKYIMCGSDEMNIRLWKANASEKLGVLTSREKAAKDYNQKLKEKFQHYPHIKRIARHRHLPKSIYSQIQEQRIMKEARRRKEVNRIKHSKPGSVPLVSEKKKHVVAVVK
Chain of UniProt Q13409 (Q13409 whole entry, looked up): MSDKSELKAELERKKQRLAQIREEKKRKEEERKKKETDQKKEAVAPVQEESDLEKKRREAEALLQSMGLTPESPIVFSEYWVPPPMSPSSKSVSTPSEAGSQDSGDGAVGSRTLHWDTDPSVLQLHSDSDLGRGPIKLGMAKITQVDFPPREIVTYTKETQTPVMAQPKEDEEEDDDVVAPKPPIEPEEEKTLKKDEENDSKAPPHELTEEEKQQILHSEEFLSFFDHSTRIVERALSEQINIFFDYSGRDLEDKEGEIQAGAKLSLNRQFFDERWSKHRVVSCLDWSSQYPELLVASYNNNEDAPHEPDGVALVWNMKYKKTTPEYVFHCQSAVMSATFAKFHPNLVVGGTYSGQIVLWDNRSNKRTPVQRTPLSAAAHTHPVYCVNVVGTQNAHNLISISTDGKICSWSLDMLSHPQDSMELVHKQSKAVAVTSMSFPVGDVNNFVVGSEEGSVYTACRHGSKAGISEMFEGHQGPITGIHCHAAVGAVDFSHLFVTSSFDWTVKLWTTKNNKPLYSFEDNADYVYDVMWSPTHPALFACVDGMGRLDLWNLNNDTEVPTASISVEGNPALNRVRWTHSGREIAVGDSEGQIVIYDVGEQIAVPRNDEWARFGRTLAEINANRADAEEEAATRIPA
Chain of UniProt P10619 (P10619 whole entry, looked up): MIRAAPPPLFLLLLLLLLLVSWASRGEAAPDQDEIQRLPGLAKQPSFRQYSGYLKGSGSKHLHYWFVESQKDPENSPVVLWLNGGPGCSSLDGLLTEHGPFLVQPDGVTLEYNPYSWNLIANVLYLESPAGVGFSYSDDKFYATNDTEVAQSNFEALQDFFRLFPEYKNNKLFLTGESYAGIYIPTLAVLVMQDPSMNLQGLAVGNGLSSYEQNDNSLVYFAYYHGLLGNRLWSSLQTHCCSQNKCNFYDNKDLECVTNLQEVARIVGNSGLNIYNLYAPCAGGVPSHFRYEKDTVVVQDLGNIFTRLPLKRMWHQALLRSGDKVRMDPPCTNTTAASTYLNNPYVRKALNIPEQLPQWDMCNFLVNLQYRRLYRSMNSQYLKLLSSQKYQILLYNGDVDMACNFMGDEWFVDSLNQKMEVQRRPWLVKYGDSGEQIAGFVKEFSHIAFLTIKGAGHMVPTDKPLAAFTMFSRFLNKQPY
Chain of UniProt P34913 (P34913 whole entry, looked up): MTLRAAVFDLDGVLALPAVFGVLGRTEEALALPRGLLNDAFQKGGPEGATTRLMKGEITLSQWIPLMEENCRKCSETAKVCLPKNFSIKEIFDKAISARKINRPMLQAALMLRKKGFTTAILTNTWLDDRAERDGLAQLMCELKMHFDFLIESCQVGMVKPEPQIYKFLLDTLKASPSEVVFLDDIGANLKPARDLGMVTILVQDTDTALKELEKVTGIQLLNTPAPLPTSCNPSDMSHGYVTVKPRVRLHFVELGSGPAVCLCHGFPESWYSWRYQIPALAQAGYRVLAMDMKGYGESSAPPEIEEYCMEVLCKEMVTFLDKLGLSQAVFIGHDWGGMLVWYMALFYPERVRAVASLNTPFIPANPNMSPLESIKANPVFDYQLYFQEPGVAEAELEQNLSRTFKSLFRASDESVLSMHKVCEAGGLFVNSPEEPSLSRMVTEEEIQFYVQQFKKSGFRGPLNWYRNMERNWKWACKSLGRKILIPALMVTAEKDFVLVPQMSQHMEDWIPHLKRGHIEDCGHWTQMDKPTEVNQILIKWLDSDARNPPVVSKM
Chain of UniProt Q15369 (Q15369 whole entry, looked up): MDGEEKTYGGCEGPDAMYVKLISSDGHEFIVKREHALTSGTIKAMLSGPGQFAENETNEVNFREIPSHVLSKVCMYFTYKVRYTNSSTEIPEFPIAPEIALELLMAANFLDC
Chain of UniProt Q9NXF7 (Q9NXF7 whole entry, looked up): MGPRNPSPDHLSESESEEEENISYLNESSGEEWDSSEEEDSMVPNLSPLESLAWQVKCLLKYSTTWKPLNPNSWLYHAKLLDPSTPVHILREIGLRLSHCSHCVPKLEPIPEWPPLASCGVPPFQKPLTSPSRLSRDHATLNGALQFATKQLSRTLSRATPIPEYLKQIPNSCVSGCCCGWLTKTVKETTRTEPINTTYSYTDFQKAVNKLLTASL

Target | log2 fold change (erlotinib) | log2 fold change [1] | log2 fold change [2] | log2 fold change [3] | log2 fold change [4] | log2 fold change [5] | log2 fold change [6] | log2 fold change [7] | log2 fold change [8] | log2 fold change [9] | log2 fold change (IRAK-1-4 Inhibitor I) | log2 fold change (ibrutinib) | log2 fold change [10] | log2 fold change (ralimetinib) | log2 fold change [11] | log2 fold change [12] | log2 fold change [13] | log2 fold change (pinometostat) | log2 fold change [14] | log2 fold change [15]
ELOC (UniProt Q15369) | -0.055 | 0.124 | 0.066 | 0.017 | 0.117 | 0.048 | 0.075 | 0.009 | -0.016 | -0.024 | 0.017 | -0.011 | -0.018 | -0.027 | -0.07 | -0.032 | -0.042 | 0.008 | 0.002 | 0.165
EPHX2 (UniProt P34913) | -0.01 | 0.213 | -0.008 | 0.2 | 0.09 | -0.004 | 0.038 | -0.032 | 0.123 | -0.001 | 0.044 | 0.096 | -0.024 | -0.026 | -0.018 | 0.285 (active) | 0.012 | 0.144 | 0.073 | -0.006
DYNC1I2 isoform 5 (UniProt Q13409) | -0.009 | -0.016 | -0.033 | 0.003 | 0.025 | -0.006 | 0.057 | 0.016 | 0.007 | 0.018 | 0.022 | 0.016 | 0.022 | 0.013 | -0.003 | 0.041 | 0.062 | -0.019 | -0.015 | -0.032
DHX36 (UniProt Q9H2U1) | -0.089 | 0.013 | -0.08 | 0.031 | -0.072 | 0.011 | 0.044 | -0.023 | 0.047 | -0.066 | -0.053 | 0.014 | 0.001 | 0.111 | 0.009 | -0.025 | 0.056 | 0.153 | 0.031 | -0.206
DCAF13 (UniProt Q9NV06) | -0.085 | -0.172 | -0.441 | 0.079 | -0.114 | -0.05 | -0.034 | -0.047 | 0.044 | -0.094 | -0.079 | 0.019 | 0.101 | 0.077 | 0.032 | -0.078 | 0.165 | 0.263 | 0.037 | -0.33
EGLN1 (UniProt Q9GZT9) | 0.035 | -0.355 (active) | 0.075 | -0.035 | 0.043 | -0.08 | 0.021 | -0.02 | 0.01 | -0.003 | 0.016 | -0.054 | -0.027 | -0.034 | -0.01 | -0.083 | 0.018 | 0.045 | -0.002 | -0.029
EXOC5 (UniProt O00471) | 0.054 | 0.092 | -0.002 | -0.044 | 0.01 | 0 | -0.006 | 0.015 | 0.004 | -0.015 | -0.062 | -0.002 | -0.01 | 0.015 | -0.03 | -0.344 (active) | 0.014 | 0.078 | 0 | -0.061
FADS1, A0A0A0MR51 | 0.016 | -0.11 | -0.049 | -0.134 | 0.09 | 0.05 | 0.231 (active) | -0.008 | -0.006 | 0.002 | 0.085 | 0.015 | -0.07 | 0.017 | 0.355 (active) | -0.044 | 0.05 | 0.027 | -0.013 | 0.003
DCAF16 (UniProt Q9NXF7) | 0.051 | 0.042 | 0.036 | 0 | -0.034 | -0.002 | -0.001 | 0.048 | 0.039 | -0.127 | -0.04 | 0.017 | 0.039 | 0.034 | -0.052 | -0.027 | 0.018 | 0.055 | -0.047 | -0.105
EIF4G1 isoform 8 (UniProt Q04637) | -0.092 | 0.128 | -0.065 | 0.011 | -0.036 | -0.089 | -0.099 | -0.246 | -0.197 | -0.28 | -0.124 | -0.148 | -0.3 | 0.057 | -0.053 | -0.387 | 0.046 | 0.149 | 0.096 | 0.018
CTSA (UniProt P10619) | -0.058 | -0.065 | 0.001 | -0.004 | -0.053 | 0.018 | 0.04 | 0.003 | 0.021 | 0.051 | -0.006 | 0.017 | 0.038 | -0.027 | 0.027 | -0.204 | -0.017 | 0.014 | 0.014 | -0.058
CTSC (UniProt P53634) | -0.002 | 0.016 | 0.022 | -0.031 | 0.014 | 0.004 | 0.028 | 0.009 | -0.02 | 0.138 | 0.008 | 0.011 | -0.003 | -0.034 | 0.016 | -0.061 | 0.015 | -0.031 | -0.018 | -0.038
EDC4 (UniProt Q6P2E9) | -0.045 | 0.1 | -0.058 | 0.017 | -0.177 | -0.069 | -0.035 | -0.151 | -0.023 | -0.041 | -0.041 | -0.001 | -0.387 (active) | 0.019 | 0.007 | -0.181 | 0.022 | 0.05 | -0.016 | -0.032
DIAPH1 (UniProt O60610) | 0.072 | 0.058 | -0.109 | -0.037 | 0.031 | 0.04 | 0.067 | 0.006 | -0.072 | -0.235 | -0.128 | -0.061 | 0.072 | 0.168 | 0 | -0.373 (active) | 0.07 | 0.213 | -0.017 | -0.08
CYBA (UniProt P13498) | -0.075 | 0.096 | -0.005 | 0.025 | 0.042 | 0.032 | 0.03 | -0.072 | -0.012 | -0.005 | 0.044 | 0.024 | -0.024 | -0.041 | -0.152 | -0.43 (active) | 0.121 | -0.036 | -0.018 | -0.026
FAF2 (UniProt Q96CS3) | 0.009 | 0.078 | -0.003 | 0.02 | 0.049 | 0.03 | 0.15 | 0.009 | 0.035 | 0.004 | 0 | -0.026 | -0.034 | 0.103 | -0.029 | -0.044 | 0.03 | 0.053 | 0.008 | 0.044
